This is one part of the list.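 Rule for the calls: active = inhibition at or above 50% in each of two repeat confirmation tests; inconclusive = one repeat below 50% inhibition, the other above; inactive = both repeats at or below 50% inhibition.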
Target: Serine/threonine-protein kinase PLK1 (Homo sapiens) (UniProt P53350)
Experiment: PLK1 kinase activity inhibitors, confirmation, biochemical, TR-FRET, duplicate runs (AID 744);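 note: 0% = DMSO max control and 100% = H-89 kinase-blocked min control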
Details: recombinant PLK1 kinase, TR-FRET peptide phosphorylation; at 10 µM; hits give high values

Serine/threonine-protein kinase PLK1 (Homo sapiens), sequence (P53350 whole entry, looked up): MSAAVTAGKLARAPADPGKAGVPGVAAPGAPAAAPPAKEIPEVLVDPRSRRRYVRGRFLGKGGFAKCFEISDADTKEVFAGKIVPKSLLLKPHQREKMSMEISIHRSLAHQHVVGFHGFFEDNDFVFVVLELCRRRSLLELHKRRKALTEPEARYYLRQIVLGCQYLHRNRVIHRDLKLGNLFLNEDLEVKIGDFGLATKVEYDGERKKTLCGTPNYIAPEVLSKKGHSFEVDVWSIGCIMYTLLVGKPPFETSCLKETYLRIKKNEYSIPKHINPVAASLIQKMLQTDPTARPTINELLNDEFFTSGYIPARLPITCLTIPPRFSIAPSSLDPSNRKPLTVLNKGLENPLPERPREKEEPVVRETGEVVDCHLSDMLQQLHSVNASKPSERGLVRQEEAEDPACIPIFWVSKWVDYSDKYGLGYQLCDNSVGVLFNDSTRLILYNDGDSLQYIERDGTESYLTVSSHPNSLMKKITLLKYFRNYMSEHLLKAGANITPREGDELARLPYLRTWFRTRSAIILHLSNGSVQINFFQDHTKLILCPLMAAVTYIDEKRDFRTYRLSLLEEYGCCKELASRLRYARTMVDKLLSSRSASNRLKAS

inhibition, inactive:
COc1ccc(-c2nc(CS(=O)CC(=O)NCc3cccnc3)c(C)o2)cc1OC (stereo unspecified) -2.97%
C[N+]1(CCNC(=O)/C=N/O)CCCCC1 -0.685%
Cc1ccnc(N2C(=O)c3ccccc3C2Nc2ccc3c(c2)OCCO3)c1 (stereo unspecified) -3.64%
O=C(Nc1cccc(F)c1)c1ccc(S(=O)(=O)N2CCCC2)cc1 -12.1%
CC1CSc2nnc(CCc3ccccc3)n21 (stereo unspecified) -11.1%
CC1CN(c2cc(=O)n(Cc3ccc(F)cc3)c(=O)[nH]2)CC(C)O1 (stereo unspecified) -5.99%

Source: PubChem BioAssay AID744 (University of Pittsburgh Molecular Library Screening Center, 2007)
